# High-throughput results: PubChem, National Center for Advancing Translational Sciences (NCATS)
# An excerpt weighted towards active compounds, which were near 21% of everything screened.
# VP16 counter: VP16 counterscreen qHTS for inhibitors of ROR gamma transcriptional activity. Drosophila S2 Gal4-VP16 UAS-luciferase, luminescence, 20 h. Potency, µM (series often up to 53.6 µM), for the others: at the top dose activity, negative = inhibition, actives largely listed as inhibitors. 3.5% of 310,000 active;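 also: Gal4-VP16 expression switched on by copper sulfate through the metallothionein promoter; potency is read from the fitted curve at half-maximal effect; nearly all actives have a fitted effect of over 50% in size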
# ELG1 DNA repair: qHTS screen for small molecules that inhibit ELG1-dependent DNA repair in human embryonic kidney (HEK293T) cells expressing luciferase-tagged ELG1. HEK293T ELG1-luciferase reporter, luminescence, 16 h; DNA damage induced by 5-fluorouridine. Potency, µM (top dose mostly 46.1 µM), without a hit: at the top dose activity change, negative = inhibition, most hits filed as inhibitors. 2.3% of 330,000 active. AID 504467, 2011; also: potency is read from the fitted curve at half-maximal effect; nearly all actives have a fitted effect of over 55% in size
#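 Reporter activity after DNA damage by 5-fluorouridine is monitored. Compound-treated cells incubate 16 hr at 37 °C, then ONE-Glo is added for 30 min before luminescence reading.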
# IL-1B inflam inh: qHTS for Inhibitors of Inflammasome Signaling: IL-1-beta AlphaLISA Primary Screen; activity change, % at 57.5 µM; THP-1 LPS/ATP IL-1B secretion, AlphaLISA, 16 h; hits give low values; 4.7% of 360,000 active; in the data active = activity change below about -50%; inconclusive = mostly about -30% to -49%
#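 THP-1 cells pretreated 1 hr with compounds (up to 57.5 uM final), then stimulated with LPS (250 ng/mL final) plus ATP (1.25 mM final); secreted IL-1B measured by AlphaLISA after 16 hr, decreased signal indicating inhibition.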
# RORgamma inh: qHTS for inhibitors of ROR gamma transcriptional activity | Potency, µM (doses to about 53.6 µM), for the others: top-dose activity change, negative = inhibition, hits mostly inhibitors | 5.4% of 310,000 active | Nuclear receptor ROR-gamma (Mus musculus), P51450 | Drosophila S2 Gal4-RORgamma UAS-luciferase reporter, 20 h; also: potency is read from the fitted curve at half-maximal effect; nearly all actives have a fitted effect of over 60% in size
# Target sequence (P51450 whole entry, looked up, the tested form may be a part): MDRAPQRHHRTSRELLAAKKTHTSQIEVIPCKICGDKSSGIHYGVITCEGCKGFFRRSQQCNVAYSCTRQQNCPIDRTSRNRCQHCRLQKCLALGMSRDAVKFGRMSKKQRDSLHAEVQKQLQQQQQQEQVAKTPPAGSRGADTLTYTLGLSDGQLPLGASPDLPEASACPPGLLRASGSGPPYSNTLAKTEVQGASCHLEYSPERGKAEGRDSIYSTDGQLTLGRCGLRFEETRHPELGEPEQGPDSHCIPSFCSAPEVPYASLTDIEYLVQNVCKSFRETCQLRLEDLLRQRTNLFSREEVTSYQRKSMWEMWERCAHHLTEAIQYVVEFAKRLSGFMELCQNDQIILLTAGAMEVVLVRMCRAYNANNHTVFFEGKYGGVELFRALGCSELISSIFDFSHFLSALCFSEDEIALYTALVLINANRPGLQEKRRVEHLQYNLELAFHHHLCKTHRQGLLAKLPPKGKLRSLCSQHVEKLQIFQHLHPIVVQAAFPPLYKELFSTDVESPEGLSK
#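 ROR gamma transcriptional activity was tracked as Gal4-UAS luciferase output in stably transfected Drosophila Schneider cells, with compound added 1 hr before 700 uM copper sulfate induction and a 20 hr ambient-temperature incubation.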
# DT40 TDP1 CPT: qHTS for Inhibitors of human tyrosyl-DNA phosphodiesterase 1 (TDP1): qHTS in cells in presence of CPT; 12% of 420,000 active; AID 686979, 2013; Potency, µM (doses to about 46.2 µM), for inactives: top-dose activity change, negative = growth inhibition, actives largely listed as inhibitors; chicken DT40 Tdp1-/-;hTDP1 cells + 20 nM CPT, ATP luminescence, 48 h; also: potency is read from the fitted curve at half-maximal effect; nearly all actives have a fitted effect of over 55% in size
#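 Chicken DT40 Tdp1-/- cells stably complemented with human TDP1 were seeded at 400 cells/well in medium containing 20 nM camptothecin, exposed to pin-transferred compounds, and grown at 37 °C for at least 48 hr. Viability was read as ATP luminescence.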
# DT40 TDP1 no CPT: qHTS for Inhibitors of human tyrosyl-DNA phosphodiesterase 1 (TDP1): qHTS in cells in absence of CPT | DT40 Tdp1-/- hTDP1 cells, no CPT, ATP luminescence, 48 h | Potency, µM (highest dose often 46.2 µM), inactives show at the top dose activity change, negative = growth inhibition, usual class: inhibitors | 15% of 420,000 active | AID 686978, 2013; also: potency is read from the fitted curve at half-maximal effect; nearly all actives have a fitted effect of over 55% in size
#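 A cellular qHTS used chicken DT40 cells lacking endogenous Tdp1 but carrying stably transfected human TDP1. Compounds were applied without camptothecin, and cell growth kinetics were judged by ATP-dependent luminescence after ≥48 hr.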
# Active calls of the source: *; ? = inconclusive; . = not tested or not shown; [ ] = dose if it differs, or a comment. Unless noted, calls follow the shape of the dose curve; as a rule, active = well fitted curve in the direction sought with a large enough effect; inconclusive = small, poorly fitted or top-dose-only effect, or another doubt; inactive = no such curve, though single readings can be large; an effect the other way counts as inactive or inconclusive. % is scaled to controls: 0 for no effect and ±100 for the full control effect.
SMILES,VP16 counter,ELG1 DNA repair,IL-1B inflam inh,RORgamma inh,DT40 TDP1 CPT,DT40 TDP1 no CPT
COc1cc2cc(C)nc(Cc3cccc4ccccc34)c2cc1OC,-17.9%,?,-8.4,?,14.6µM*,23.1µM*
COc1ccc(S(=O)(=O)N2CCC(C(=O)NC(C)CCc3ccccc3)CC2)cc1 (stereo not given),-5.8%,?,.,?,-20.9%,-26.2%
CC(=O)c1cccc(NC(=O)c2ccccc2-c2ccccc2C(=O)O)c1,-2.5%,-16.2%,-7.2,-25.4%,-12.0%,3.2%
CN(Cc1ccccc1)C(=O)c1ccc(NC(=O)Cc2cccc(NC(=O)C3CCN(C(=O)C4CCC4)CC3)c2)cc1,.,5.17µM*,-4.9,.,?,?
Cc1cccc(OCCNc2cc(N3CCN(CCO)CC3)ccc2[N+](=O)[O-])c1,-3.5%,5.3%,0.0,?,?,20.6µM*
Cc1ccc(NC(=S)N/N=C/c2cccn2Cc2ccccc2F)cc1,1.12µM*,2.4%,9.2,0.355µM*,4.61µM*,3.66µM*
COc1ccc(-c2[nH]ncc2-c2ccc3c(c2)OCCO3)c(O)c1,?,.,6.5,?,4.61µM*,7.31µM*
O=C(NC(=S)Nc1ccc(S(=O)(=O)N2CCCC2)cc1)c1cccs1,12.6µM*,?,-18.5,4.47µM*,?,?
CCCCC(O)(c1ccc(F)cc1)C(CN1CCOCC1)c1ccc(Cl)cc1 (stereo not given),-22.7%,-28.2%,?,?,?,?
COc1ccc(OCc2cc(C(=O)NCCN3CCCC(O)C3)no2)c(Cl)c1 (stereo not given),-1.1%,?,-4.9,-2.7%,-3.5%,14.3%
O=S(=O)(c1cc(Cl)ccc1Cl)n1cccn1,-7.5%,13.6%,-10.2,-13.7%,24.1%,2.2%
COc1ccc(-c2nc3scc(CCNC(=O)c4cccc(Br)c4)n3n2)cc1,.,.,.,.,?,25.9µM*
CCc1ccc(-n2c(=O)c3c4c(sc3n(CC(=O)NC(C)CC)c2=O)CCCC4)cc1 (stereo not given),.,.,.,.,0.3%,-18.0%
COc1ccc(CNC(=O)O[C@]23C[C@H]4C(=O)N(c5ccccc5)C(=O)[C@H]4C[C@@]2(O)CN(S(=O)(=O)c2ccc(C)cc2)C3)cc1OC,.,.,9.3,.,-4.7%,-8.7%
CCCCCCCCCC(=O)N[C@@H]1c2cc(OC)c(OC)cc2C[C@H]1O,.,?,0.0,.,?,16.4µM*
Cc1ccsc1C(=O)OCC(=O)NC1CCCCC1C (stereo not given),.,?,17.7,.,0.8%,7.3%
COc1ccc(N2CCN(C(=O)COC(=O)COc3ccc(C#N)cc3)CC2)cc1,.,-0.9%,5.6,.,0.3%,2.5%
COc1ccc2nc(-c3cccc(N)c3)[nH]c2c1,12.6µM*,?,-27.7,?,?,23.1µM*
Cc1cccc(C)c1OCCNC(=O)C(=O)NCc1ccco1,4.9%,-0.5%,47.0,7.2%,1.84µM*,2.31µM*
